37 compounds from PubChem BioAssay (NCATS) can be followed below.

Inconclusive results are not listed. Unmarked numbers belong to inactive results. Active and inactive are the calls of the source. Calls come from the whole dose curve; as a rule, active = well fitted inhibition curve with a large enough effect; inconclusive = small, poorly fitted or top-dose-only effect; inactive = no such curve, though single readings can be large or run the other way.
Potency is the fitted concentration of half-maximal effect.

This assay in a line: Confirmatory screen NINDS Rhodamine qHTS for Zika virus inhibitors (AID 1347161).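 For activity change, negative = inhibition: purified Zika NS2B-NS3 protease with linked NS2B cofactor domain and Rhodamine110 peptide substrate; plate controls were no-inhibitor control for no effect and no-enzyme control for full effect.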 Note: nearly all actives have a fitted effect of over 60% in size. As to conditions: purified enzyme assay, Rhodamine110 substrate fluorescence, 15 min; series mostly up to 114 µM; activity change, negative = inhibition: at the top concentration. Put shortly:
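Rhodamine110-peptide cleavage (1.5 µM substrate) by 25 nM linked NS2B-NS3 enzyme at pH 8.0 (Tris, Tween 20), after 15 min RT preincubation with compounds; 15-min fluorescence change normalized to controls and Hill-fitted.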
Take `O=C(COc1ccccc1F)Nc1ccccc1C(=O)OCc1cc(=O)n2nc(C3CC3)sc2n1`: the “activity change, negative = inhibition” value is -20%.

As to `CCc1ccc(S(=O)(=O)Nc2cc3c(C(=O)OCc4ccccc4)c(C)oc3c3ccccc23)cc1`, the “activity change, negative = inhibition” value is -15.6%.

As for `COc1ccc(-c2cc(=O)c3c(O)cc(O)c(-c4cc(-c5cc(=O)c6c(O)cc(O)cc6o5)ccc4OC)c3o2)cc1`, the Potency was 25.1 µM (active).

For `CCOC(=O)c1ccc(NC(=O)c2ccc3c(c2)CCN3S(=O)(=O)c2ccc(Cl)cc2)cc1`, the “activity change, negative = inhibition” value is 1.19%.

`O=C(O)c1cc(-c2ccc(C(F)(F)F)cc2)nc2n[nH]c(-c3ccccc3)c12`: the Potency is 50.1 µM (active).

For the compound `Cc1ccc2nc(NS(=O)(=O)c3ccc(Cl)cc3)c(Nc3ccc(C(=O)O)cc3)nc2c1`, the Potency is 3.16 µM (active).

`CCOc1ccccc1NC(=O)c1ccc2oc(=O)c(S(=O)(=O)c3ccc(F)cc3)cc2c1`: the “activity change, negative = inhibition” value is -14.6%.

For the compound `Cc1csc2nc(COC(=O)c3ccc(NC(=O)c4ccccc4Br)cc3)cc(=O)n12`, the “activity change, negative = inhibition” value is -19.6%.

Regarding `COC(=O)c1ccc([C@H]2Nc3ccc(S(=O)(=O)Nc4ccc(C)cc4)cc3[C@H]3C=CC[C@H]32)cc1`, the Potency is 17.8 µM (active).

Regarding `O=c1oc2ccccc2cc1-c1nnc(Nc2ccc(Cl)cc2Cl)s1`, the Potency was 15.8 µM (active).

On to `COc1cc(C2Nc3ccccc3-c3nnc(SCc4ccc(Cl)cc4)nc3O2)ccc1OCC(=O)O` (configuration not stated), for which the Potency is 25.1 µM (active).

In the case of `COC(=O)C1=C(c2ccccc2)c2ccccc2S(=O)(=O)N1CC(=O)Nc1ccccc1C(F)(F)F`, the “activity change, negative = inhibition” value was -4.93%.

In the case of `COC(=O)c1ccccc1NC(=O)CSc1nc(-c2ccccc2)cc(C(F)(F)F)n1`, the “activity change, negative = inhibition” value is -9.07%.

`O=C(O)CSc1nc2ccc(NC(=O)COc3ccc(Cl)cc3)cc2s1`: the Potency is 20 µM (active).

`COc1ccc(S(=O)(=O)c2c(Nc3c(C)cccc3C)sc(C(=O)c3ccc4c(c3)OCO4)c2N)cc1`: the “activity change, negative = inhibition” value is -10.1%.

On to `CCOC(=O)c1ccc(Nc2nc3ccccc3nc2NS(=O)(=O)c2ccc(Cl)cc2)cc1`, for which the Potency is 3.55 µM (active).

With `O=C(O)CCc1ccc(-c2ccc(Cl)cc2)n1-c1cccc(C(F)(F)F)c1`, the Potency was 11.2 µM (active).

As to `O=C(/C=C/c1ccc(C(F)(F)F)cc1)OC(C(=O)NC1CC1)c1ccccc1` (configuration not stated), the “activity change, negative = inhibition” value was 3.65%.

For the compound `Cc1ccc(-c2nnc(Nc3ccc(O)cc3)c3ccccc23)cc1S(=O)(=O)NCc1nc2ccccc2[nH]1`, the “activity change, negative = inhibition” value was -8.23%.

In the case of `O=C(Nc1cccc(C(=O)OCc2cc(=O)n3nc(C4CC4)sc3n2)c1)c1cccc(F)c1`, the Potency was 25.1 µM (active).

Turning to `O=C(OCC#CCSc1nnc(-c2cccc3ccccc23)o1)c1sc(Cl)c(Cl)c1Cl`, the “activity change, negative = inhibition” value is -13.3%.

`Cc1csc2nc(COC(=O)c3ccccc3NC(=O)c3ccc(C(C)(C)C)cc3)cc(=O)n12`: the “activity change, negative = inhibition” value is -14.5%.

For the compound `O=S(=O)(Nc1ccc(Cl)cc1)c1ccc(NS(=O)(=O)c2ccc3c(c2)OCCO3)cc1`, the Potency is 35.5 µM (active).

Regarding `CC(C)(C)c1ccc(S(=O)(=O)Nc2ccc(O)c(Sc3nc4ccccc4s3)c2)cc1`, the Potency was 28.2 µM (active).

Take `COC(=O)c1c(NC(=O)c2cc3nc(-c4ccc(Br)cc4)cc(C(F)(F)F)n3n2)sc2c1CCCC2`: the “activity change, negative = inhibition” value is 1.03%.

As to `O=C(O)c1ccc(NC(=O)c2cn(-c3ccccc3)nc2-c2ccc(Br)cc2)cc1`, the Potency was 6.31 µM (active).

In the case of `O=C(CNc1nnc(-c2ccc([S+](=O)([O-])N3CCCC3)cc2)n1-c1ccccc1)Nc1ccc(C(=O)O)cc1`, the “activity change, negative = inhibition” value was 0.877%.

In the case of `Cc1c(Cl)cccc1NS(=O)(=O)c1ccc(NS(=O)(=O)c2ccc3c(c2)OCCO3)cc1`, the Potency was 25.1 µM (active).

For the compound `CC(C)c1nn2c(=O)cc(COC(=O)c3ccc(NC(=O)c4cccs4)cc3)nc2s1`, the “activity change, negative = inhibition” value is 6.65%.

`CC(NC(=O)C1CCN(S(=O)(=O)c2ccc3nc4c(c(C(=O)O)c3c2)CCCC4)CC1)c1ccccc1` (configuration not stated): the “activity change, negative = inhibition” value is -25.1%.

In the case of `O=C(CNC(=O)c1ccccc1)OC(C(=O)Nc1cc(C(F)(F)F)ccc1Cl)c1ccccc1` (configuration not stated), the “activity change, negative = inhibition” value was 2.33%.

Regarding `COC(=O)c1ccc(C(=O)Nc2ccc(-c3nc4cc(NC(=O)c5ccc(C(=O)OC)cc5)ccc4o3)cc2)cc1`, the “activity change, negative = inhibition” value was 2.91%.

As to `CCCc1nn2c(=O)cc(COC(=O)c3ccccc3NC(=O)c3ccc(Cl)cc3)nc2s1`, the “activity change, negative = inhibition” value was 3.58%.

For the compound `O=C(Nc1ccc(C(=O)OCc2cc(=O)n3c4c(sc3n2)CCCC4)cc1)c1cccc(F)c1`, the “activity change, negative = inhibition” value was -17.1%.

On to `O=C(O)Cn1nnc(-c2ccc(OCc3cccc(C(F)(F)F)c3)cc2)n1`, for which the Potency is 8.91 µM (active).

`O=c1oc2ccc3ccccc3c2cc1-c1nnc(Nc2ccc(Cl)cc2Cl)s1`: the “activity change, negative = inhibition” value is 4.22%.

As to `Cc1ccc(NC(=O)CSc2ncccc2C(=O)Oc2ccccc2Cl)cc1Cl`, the “activity change, negative = inhibition” value was 15.2%.
